Here are results for 6 compounds from PubChem BioAssay.

Structures are written as SMILES. Activity calls are given as the source filed them.

Assay [1] concerns the target Albumin (Bos taurus) (UniProt P02769). In words: compounds binding labelled BSA control protein – biochemical, small-molecule microarray, Alexa647 label, 635/667 nm fluorescence, artefact control for SMM control protein annotation, profiling panel (AID 1118).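 Also: score merges 667 nm emission intensity and signal-to-noise per printed compound spot.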 The settings on record: BSA-A647 binding, fluorescence 635 nm, higher = more signal.
Assay [2] can be described thus: probe aXIP binding to arrayed compounds – biochemical, NeuroSMM set, 635/667 nm fluorescence, primary screen (AID 1119).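 Also: probe is the protein aXip251-270 applied at 1 µg/mL to compound-printed slides; binding of probe to printed compounds measured as 667 nm fluorescence plus signal to noise.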 The settings on record: small-molecule microarray, higher = more signal, called active from +8 up or from −8 down.
A short description of assay [3]: probe aNOTCH3 binding on compound microarray – biochemical, small-molecule microarray, 635/667 nm fluorescence, primary screen (AID 1120).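 Also: probe is a biotin-tagged antibody raised against NOTCH3 rather than NOTCH3 protein; score merges spot fluorescence near 667 nm with spot signal to noise.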 The settings on record: higher = more signal.
Assay [4] can be described thus: probe aNOTCH2 binding on compound microarray – biochemical, small-molecule microarray, 635/667 nm fluorescence, primary screen (AID 1121).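 Also: score merges feature fluorescence read at 667 nm with its signal to noise.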 The conditions noted are these: higher = more signal.
In assay [5] the target is Carbonic anhydrase 2 (Homo sapiens) (UniProt P00918). In words: compounds binding carbonic anhydrase 2 – biochemical, small-molecule microarray, Alexa647-labelled CAII, profiling panel (AID 1122). The conditions noted are these: CAII-A647 binding fluorescence, higher = more signal.
Assay [6] can be described thus: COS7 lysate on small-molecule microarray, probe aHis, 635 nm (AID 1123).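 Also: z-score combines 667nm fluorescence intensity with signal-to-noise per printed compound spot.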 The conditions noted are these: COS7 cell lysate, fluorescence, higher = more signal.
Assay [7] is described as follows: probe aLAP1 signal on lysate-treated microarray – cell lysate, small-molecule microarray, COS7 lysate, primary screen (AID 1124).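 Also: lysate comes from COS7 cells expressing LAP1 and is applied at 0.3 µg/mL; score merges spot fluorescence near 667 nm with signal-to-noise over triplicate slides.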 The conditions noted are these: probe aLAP1, fluorescence, higher = more signal.
For assay [8], the system named is Sam68 (KHDRBS1). In words: compounds binding KHDRBS1 protein – biochemical, small-molecule microarray, 635 nm fluorescence, primary screen (AID 1125).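 Also: score merges 667 nm channel intensity with signal to noise over triplicate slides.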 The conditions noted are these: higher = more signal.
The subject of assay [9] is Chordin-like protein 2 (CHRDL2). In words: compounds binding chordin-like 2 – biochemical, small-molecule microarray, 635 nm fluorescence, primary screen (AID 1126).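 Also: printed compound slides probed with Chrdl2 protein at 4 µg/mL for 1 h at 4 C; score merges 667 nm emission intensity with signal to noise over three replicate slides.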 The conditions noted are these: fluorescence 635 nm, higher = more signal.
Assay [10] concerns the target Concanavalin-A (Canavalia ensiformis) (UniProt P02866). In words: compounds binding concanavalin A lectin – biochemical, small-molecule microarray, Alexa647 label, 635 nm, artefact control for SMM control protein annotation, primary screen (AID 1127).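 Also: z combines 667 nm emission intensity with signal-to-noise across three replicate slides.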 The settings on record: ConA-A647 binding fluorescence, higher = more signal.
The nature of assay [11]: compounds binding Alexa647 anti-His antibody – biochemical, small-molecule microarray, 635 nm fluorescence, artefact control for SMM control protein annotation, primary screen (AID 1128).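 Also: score merges feature fluorescence with signal-to-noise for each printed compound spot.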 The settings on record: higher = more signal.
In assay [12] the test system is Human papillomavirus type 1a E7 protein (residues 1-88). In words: HPV1a E7 small-molecule binders, primary screen, biochemical, small-molecule microarray, residues 1-88, 635 nm (AID 1129). The conditions noted are these: small-molecule microarray binding, fluorescence 635 nm; higher = more signal.
Assay [13] deals with Focal adhesion kinase 1 (Homo sapiens) (UniProt Q05397). In words: PTK2 protein binding on printed compound slides – biochemical, small-molecule microarray, 635/667 nm fluorescence, BSA, DTT, primary screen (AID 1130).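 Also: composite of spot emission at 667 nm and signal to noise over triplicate slides.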 The conditions noted are these: 635 nm fluorescence, higher = more signal.
Chain of Focal adhesion kinase 1 (Homo sapiens) (Q05397 whole entry, looked up): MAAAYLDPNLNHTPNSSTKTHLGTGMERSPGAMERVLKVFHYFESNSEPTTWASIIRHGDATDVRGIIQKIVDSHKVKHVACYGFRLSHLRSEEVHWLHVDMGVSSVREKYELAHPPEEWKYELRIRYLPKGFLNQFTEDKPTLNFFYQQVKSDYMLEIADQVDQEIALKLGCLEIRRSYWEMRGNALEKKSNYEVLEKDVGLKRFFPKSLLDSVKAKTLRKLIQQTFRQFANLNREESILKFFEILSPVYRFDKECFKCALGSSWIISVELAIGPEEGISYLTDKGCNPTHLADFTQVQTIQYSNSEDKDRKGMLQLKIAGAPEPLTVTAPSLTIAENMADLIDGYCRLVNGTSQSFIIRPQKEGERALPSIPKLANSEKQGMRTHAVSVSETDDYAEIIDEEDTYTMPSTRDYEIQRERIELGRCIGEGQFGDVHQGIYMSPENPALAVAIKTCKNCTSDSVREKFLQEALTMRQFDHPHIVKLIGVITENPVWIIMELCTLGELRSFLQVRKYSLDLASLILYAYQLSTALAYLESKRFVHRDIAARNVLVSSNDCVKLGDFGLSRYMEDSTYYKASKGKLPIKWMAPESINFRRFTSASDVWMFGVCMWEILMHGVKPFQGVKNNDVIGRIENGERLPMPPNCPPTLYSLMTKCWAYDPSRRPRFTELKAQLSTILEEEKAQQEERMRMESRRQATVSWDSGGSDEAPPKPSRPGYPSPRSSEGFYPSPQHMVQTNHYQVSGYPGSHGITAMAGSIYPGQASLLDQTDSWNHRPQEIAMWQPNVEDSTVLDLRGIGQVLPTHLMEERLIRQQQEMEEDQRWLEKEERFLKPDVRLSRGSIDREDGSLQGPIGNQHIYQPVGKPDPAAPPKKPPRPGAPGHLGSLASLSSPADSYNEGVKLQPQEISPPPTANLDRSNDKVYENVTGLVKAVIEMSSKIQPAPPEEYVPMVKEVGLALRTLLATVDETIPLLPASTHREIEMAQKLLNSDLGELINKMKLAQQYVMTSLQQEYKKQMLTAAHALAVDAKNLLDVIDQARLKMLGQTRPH
The test system of assay [14] is Fibrinogen (Alexa647-labelled). In words: Alexa647-fibrinogen binding to printed small molecules – biochemical, small-molecule microarray, 635/667 nm fluorescence, artefact control for SMM control-protein annotation, profiling panel (AID 1131).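 Also: z-score merges 667 nm fluorescence with per-spot signal-to-noise over triplicate slides.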 The settings on record: fibrinogen-A647 binding fluorescence, higher = more signal.
Assay [15] has as its target Follistatin (Homo sapiens) (UniProt P19883). In words: FST protein binding to printed compounds – biochemical, small-molecule microarray, 635/667 nm fluorescence, primary screen (AID 1132). The conditions noted are these: 635 nm fluorescence, higher = more signal.
The target of assay [16] is Fibroblast growth factor 2 (Homo sapiens) (UniProt P09038). In words: basic fibroblast growth factor binding to printed compounds – biochemical, small-molecule microarray, 635/667 nm fluorescence, primary screen (AID 1133). The conditions noted are these: FGF2, fluorescence 635/667, higher = more signal.
Chain of Fibroblast growth factor 2 (Homo sapiens) (P09038 whole entry, looked up): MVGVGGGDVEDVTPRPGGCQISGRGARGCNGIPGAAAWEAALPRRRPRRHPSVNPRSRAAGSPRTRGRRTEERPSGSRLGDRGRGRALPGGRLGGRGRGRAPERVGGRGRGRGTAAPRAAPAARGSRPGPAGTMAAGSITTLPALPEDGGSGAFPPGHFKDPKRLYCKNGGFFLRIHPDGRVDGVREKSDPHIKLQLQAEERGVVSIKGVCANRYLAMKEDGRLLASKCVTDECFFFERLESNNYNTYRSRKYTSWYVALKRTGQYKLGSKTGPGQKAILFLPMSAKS
A short description of assay [17]: JC-1 mitochondrial potential readout, lung cancer cells – cell-based, A549, JC-1 fluorescence, basal, 24 h, 100 nL, profiling panel (AID 1138).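 Also: A549 lung adenocarcinoma cells under basal conditions with no added stimulus; test concentration not given here.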 The conditions noted are these: higher = more signal.
Assay [18] relates to Lefty1. In words: Lefty1 protein binding to printed compounds – biochemical, small-molecule microarray, 635/667 nm fluorescence, primary screen (AID 1139). The conditions noted are these: fluorescence 635/667, higher = more signal.
Assay [19] concerns wheat germ agglutinin (Triticum aestivum), Alexa647-labelled. In words: Alexa647-WGA lectin binding to printed small molecules – biochemical, small-molecule microarray, 635/667 nm fluorescence, artefact control for SMM control-protein annotation, profiling panel (AID 1140).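 Also: score merges 667 nm feature emission with signal to noise over triplicate slides.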 The conditions noted are these: WGA-A647 binding, 635 nm fluorescence, higher = more signal.
The target of assay [20] is Luciferin 4-monooxygenase (Photinus pyralis) (UniProt P08659). In words: inhibition of purified Photinus pyralis luciferase – biochemical, luminescence, purified enzyme, 2006 set, primary screen (AID 1141).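 Also: cell-free assay with purified firefly luciferase at 100 ng per well in PBS; test concentration not given here.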 The conditions noted are these: purified firefly luciferase, SteadyGlo luminescence, 30 min; higher = more signal, called active from +8 up or from −8 down.
Chain of Luciferin 4-monooxygenase (Photinus pyralis) (P08659 whole entry, looked up): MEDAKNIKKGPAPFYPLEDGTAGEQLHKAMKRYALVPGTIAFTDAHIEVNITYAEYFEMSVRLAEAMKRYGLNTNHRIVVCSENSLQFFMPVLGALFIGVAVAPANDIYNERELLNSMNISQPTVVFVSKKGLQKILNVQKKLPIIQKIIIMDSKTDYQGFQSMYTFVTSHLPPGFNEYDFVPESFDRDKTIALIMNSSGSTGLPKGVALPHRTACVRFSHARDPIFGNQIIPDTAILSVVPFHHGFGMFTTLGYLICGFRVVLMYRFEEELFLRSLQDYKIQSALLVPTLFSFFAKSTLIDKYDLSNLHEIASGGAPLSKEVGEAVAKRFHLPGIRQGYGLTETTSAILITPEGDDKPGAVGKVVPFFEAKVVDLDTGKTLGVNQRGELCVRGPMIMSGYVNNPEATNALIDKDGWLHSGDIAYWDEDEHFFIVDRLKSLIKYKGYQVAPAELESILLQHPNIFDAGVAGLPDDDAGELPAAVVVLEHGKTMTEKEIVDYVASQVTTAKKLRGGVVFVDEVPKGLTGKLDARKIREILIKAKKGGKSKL

Chain of Concanavalin-A (Canavalia ensiformis) (P02866 whole entry, looked up): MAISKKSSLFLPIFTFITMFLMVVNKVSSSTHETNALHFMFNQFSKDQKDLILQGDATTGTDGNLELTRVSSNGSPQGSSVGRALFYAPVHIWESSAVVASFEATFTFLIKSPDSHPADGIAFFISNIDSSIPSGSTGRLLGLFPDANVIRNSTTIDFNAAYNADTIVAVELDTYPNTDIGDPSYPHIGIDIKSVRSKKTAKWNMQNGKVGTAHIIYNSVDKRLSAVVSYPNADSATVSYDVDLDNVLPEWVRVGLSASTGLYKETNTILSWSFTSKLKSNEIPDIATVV
Chain of Albumin (Bos taurus) (P02769 whole entry, looked up): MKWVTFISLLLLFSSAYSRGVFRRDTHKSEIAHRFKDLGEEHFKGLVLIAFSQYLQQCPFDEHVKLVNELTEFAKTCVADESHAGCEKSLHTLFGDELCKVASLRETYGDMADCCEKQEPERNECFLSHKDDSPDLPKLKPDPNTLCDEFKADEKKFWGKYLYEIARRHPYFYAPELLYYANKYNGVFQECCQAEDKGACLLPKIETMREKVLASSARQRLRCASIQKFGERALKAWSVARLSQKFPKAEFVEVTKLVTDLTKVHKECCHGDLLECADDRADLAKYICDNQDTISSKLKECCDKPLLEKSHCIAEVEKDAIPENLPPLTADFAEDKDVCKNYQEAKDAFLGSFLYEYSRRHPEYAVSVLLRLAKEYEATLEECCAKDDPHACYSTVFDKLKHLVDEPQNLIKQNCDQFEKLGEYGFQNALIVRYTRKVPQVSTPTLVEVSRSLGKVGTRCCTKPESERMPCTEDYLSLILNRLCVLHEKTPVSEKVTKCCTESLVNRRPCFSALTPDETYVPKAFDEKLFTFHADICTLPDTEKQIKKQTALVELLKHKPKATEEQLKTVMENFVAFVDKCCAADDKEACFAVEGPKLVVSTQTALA
Chain of Follistatin (Homo sapiens) (P19883 whole entry, looked up): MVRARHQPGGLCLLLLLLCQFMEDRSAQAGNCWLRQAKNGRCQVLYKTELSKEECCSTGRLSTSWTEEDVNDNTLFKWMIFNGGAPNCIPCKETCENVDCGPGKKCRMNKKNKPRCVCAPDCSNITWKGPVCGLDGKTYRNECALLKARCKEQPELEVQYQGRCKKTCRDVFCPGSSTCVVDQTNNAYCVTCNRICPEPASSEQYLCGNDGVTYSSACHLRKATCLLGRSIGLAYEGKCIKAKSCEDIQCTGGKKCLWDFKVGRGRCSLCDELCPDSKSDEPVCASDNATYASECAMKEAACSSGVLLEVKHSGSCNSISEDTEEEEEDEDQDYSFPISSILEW

For `Cc1cccc([C@H]2C[C@H]3C(Br)=C[C@@H]2C(=O)[C@]32CO2)c1`, the composite z-score is -0.904 in assay [1]; -0.125 in [3]; -0.16 in assay [4]; -0.255 in [5]; -0.498 in assay [6]; -0.552 in assay [7]. Also, the composite z-score in assay [8] was -0.721; in assay [9] it was 0.563; in assay [10], -0.051; in [11], -0.255; in [12], -1.61; in assay [13], -0.181. Moreover, the composite z-score in [14] is -0.145; in [15], 0.243; in assay [16] it was 0.291; in assay [18], 0.154; in assay [19], -0.278. In addition, the composite Z-score in assay [2] is 0.289 (inactive). Further, the results for the z-score in assay [17] and in assay [20] were 0.518 and -0.425 (inactive), respectively.

For `O=C1C[C@@](C(=O)NCC(F)(F)F)(c2ccc([N+](=O)[O-])cc2)[C@@H](c2ccc(CO)cc2)N1CC12CC3CC(CC(C3)C1)C2`, the composite z-score in assay [1] is -0.191; in assay [3] it was 0.6; in assay [4], 0.0345; in assay [5], 0.502; in assay [6] it was 2.17; in [7], -0.0251. The composite z-score worked out at 1.29 in [8]; 0.297 in [9]; 1.13 in assay [10]; 0.544 in [11]; 1.2 in assay [12]; 0.0423 in assay [13]. Besides, the composite z-score in assay [14] is 0.348; in assay [15], 1.5; in assay [16], 1.78; in [18], 0.634; in assay [19], 0.732. Further, the composite Z-score in [2] was 1.68 (inactive). The z-score was -0.598 in assay [17] and 0.28 (inactive) in [20].

Regarding `COCCOC(=O)N1C(=O)[C@@]2(c3cc(C#CC4(O)CCCCCC4)ccc31)[C@H](c1ccc(OCCO)cc1)N1[C@H](c3ccccc3)[C@H](c3ccccc3)OC(=O)[C@H]1[C@@H]2C(=O)Nc1nc2ccccc2s1`, the composite z-score in assay [1] is 0.729; in [3] it was 0.5; in assay [4], -0.0009; in assay [5], 0.161; in [6] it was 0.804; in [7], 0.388. The composite z-score in assay [8] was determined as 1.3; in assay [9], 0.58; in [10], 1.11; in assay [11], 1.08; in assay [12] it was 1.13; in [13], 0.2. Moreover, the composite z-score is 0.688 in [14]; 1.27 in assay [15]; 1.65 in assay [16]; 1.38 in assay [18]; 0.708 in [19]. Besides, the composite Z-score in assay [2] was 0.526 (inactive). The z-score is -2.33 in [17] and -2.55 (inactive) in assay [20].

On to `COc1cc(NN2C(C(O)c3ccc(I)cc3)C=CC3C(=O)N(c4ccccc4)C(=O)C32)cc(OC)c1OC` (stereo not given), for which the composite z-score in assay [1] is 0.499; in assay [3], 0.185; in [4], -0.0501; in assay [5], 0.758; in assay [6] it was 3.02; in [7] it was 0.0865. For the same compound, the composite z-score in [8] was 1.32; in assay [9], -0.357; in assay [10], 1.01; in assay [11], 2.4; in assay [12], 1.24; in assay [13], 0.522. For the same compound, the composite z-score in assay [14] worked out at 0.993; in [15] it was 1.2; in assay [16] it was 0.562; in [18], 0.52; in assay [19], 1.39. Moreover, the composite Z-score in [2] was 1.59 (inactive). The z-score in [17] was 0.235; in [20] it was -0.285 (inactive).

Take `CC1CC/C=C\[C@H]2OC34C=CCN(CCN5CCOCC5)C(=O)[C@H]3N(C(C)CO)C(=O)[C@@H]4C2C(=O)O1` (stereo not given in full): the composite z-score is -0.712 in [1]; -0.129 in assay [3]; -0.0741 in [4]; 0.738 in assay [5]; 1.57 in assay [6]; -0.221 in [7]. The composite z-score was 0.19 in assay [8]; -0.231 in [9]; -0.371 in assay [10]; -0.172 in assay [11]; -1.04 in assay [12]; -0.421 in assay [13]. In addition, the composite z-score is -1.99 in [14]; 0.446 in assay [15]; -0.439 in assay [16]; 0.582 in assay [18]; -0.928 in assay [19]. Also, the composite Z-score in assay [2] is 0.117 (inactive). Moreover, the z-score was 0.224 in assay [17] and -1.39 (inactive) in assay [20].

With `CC(=O)NCCCC[C@@H]1NC(=O)[C@@H]2C[C@H](C(=O)NCCCCCCN)[C@H](c3cccc(OCCO)c3)N2C1=O`, the composite z-score in [1] was 0.851; in [3] it was -0.0682; in assay [4], -0.149; in [5], 0.779; in assay [6], 1.72; in assay [7], 1.89. Also, the composite z-score in [8] is 1.12; in assay [9] it was -0.878; in assay [10], 1.12; in assay [11], 1.86; in [12], 0.286; in assay [13], 0.367. The composite z-score is 1.01 in [14]; 0.382 in assay [15]; -0.0704 in [16]; -0.555 in assay [18]; 1.11 in assay [19]. The composite Z-score in [2] is 0.801 (inactive). Besides, the z-score is 0.266 in [17] and -0.352 (inactive) in assay [20].
